# Shown is part of a subset that was picked to be rich in hits.
# ER stress surv: protection against thapsigargin ER stress killing – CSM14.1 cells, ATP luminescence, primary screen | CSM14.1 thapsigargin ER stress survival | 48,000 tested, 0.33% active | relative survival (cellular ATP), % at 15 µg/mL (by protocol) | AID 1010, 2008;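 active = survival measured by cellular ATP above 50% at 15 µg/ml in the first screen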;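 note: cell death triggered by about 15 µM thapsigargin; ATP read 24 h after thapsigargin was added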
# Hits are given with their value; 0 = inactive.
SMILES,ER stress surv
COc1ccc(CC(=O)Nc2ccc(Sc3ccc([N+](=O)[O-])cc3)cc2)cc1OC,0
Cc1cc(Cl)ccc1OCCCN1CCOCC1,0
COc1cccc(CN2CCN(C(=O)c3ccccc3)CC2)c1OC,0
COc1ccc(C(=O)N2CCN(Cc3cc(OC)c(O)c(OC)c3)CC2)cc1,0
CCCC(=O)NC(c1ccc(Cl)cc1)c1ccc2cccnc2c1O (stereo unspecified),0
Cc1ccc(C2CC(C(F)(F)F)n3nc(CO)c(Cl)c3N2)cc1 (stereo unspecified),0
O=C1C(=O)N(CCCn2ccnc2)C(c2cccc([N+](=O)[O-])c2)/C1=C(\O)c1ccc(Cl)cc1 (stereo unspecified),0
Cc1ccn2c(-c3csc(Nc4cccc(O)c4)n3)c(C)nc2c1,0
COc1ccc(NC(=O)Nc2nnc(-c3ccc(OC)c(OC)c3)s2)cc1,0
COc1cc(C=NN2CCN(c3ccccn3)CC2)ccc1OCc1ccccc1,0
O=C(O)COc1ccccc1/C=N/NC(=O)Cn1nnc(-c2ccccc2Cl)n1,0
COc1cccc(CN2CCN(C(=O)c3cccc(F)c3)CC2)c1OC,0
COc1ccc(C(=O)/C=C/c2ccc3c(c2)OCO3)cc1,0
CC(C)N1C(=O)/C(=C/c2ccc3c(c2)OCO3)SC1=S,0
CCOc1ccc(Nc2nc(-c3c(C)nc4cc(C)ccn34)cs2)cc1,96
CCN1C(=O)c2cccc3c(NC(=O)c4ccc(Oc5ccccc5)cc4)ccc1c23,0
O=C(c1ccc(-c2ccccc2)cc1)N1CCN(Cc2ccc(Cl)cc2)CC1,98
O=C1CCCC2=C1C(c1ccc([N+](=O)[O-])cc1)Nc1ccc(C(=O)c3ccccc3)cc1N2 (stereo unspecified),121
CCCCCCc1nnc(NC(=O)C(C)(C)C)s1,0
Cc1cccc(N2CCN(C3=NC(=O)/C(=C/c4ccc(-c5cccc([N+](=O)[O-])c5)o4)S3)CC2)c1,0
O=c1[nH]c(N/N=C/c2cccs2)nnc1-c1ccccc1,0
COc1ccc(NC(=O)COc2cccc3ccccc23)c([N+](=O)[O-])c1,0
N#Cc1c(NC(=O)CN2C(=O)c3cccc4cccc(c34)C2=O)sc2c1CCCC2,0
O=C(c1ccc(F)cc1)N1CCN(Cc2cccc(Oc3ccccc3)c2)CC1,0
O=C1CC(c2ccccc2)CC2=C1C(c1cccnc1)Nc1ccc(C(=O)c3ccccc3)cc1N2 (stereo unspecified),102
SMILES,ER stress surv
c1ccc(Oc2cccc(CN3CCN(Cc4ccccn4)CC3)c2)cc1,0
COc1ccc(C2CC(=O)C3=C(C2)Nc2ccccc2NC3c2ccc(O)cc2)cc1 (stereo unspecified),0
COc1ccc(C(NC(=O)c2ccccc2)c2ccc3cccnc3c2O)cc1 (stereo unspecified),0
Cc1ccc(C(=O)N2CCN(Cc3ccccc3)CC2)cc1,0
O=C(N/N=C/c1ccccc1[N+](=O)[O-])/C(=C\c1ccc2c(c1)OCO2)NC(=O)c1ccccc1,0
O=C(O)C1C2CCC(O2)C1C(=O)N1CCN(C(c2ccccc2)c2ccccc2)CC1 (stereo unspecified),0
C=CCc1ccccc1OCCOc1c(Br)cc(/C=c2\sc3nc4ccccc4n3c2=O)cc1OC,0
COc1cccc(CN2CCN(C(=O)c3ccc(-c4ccccc4)cc3)CC2)c1,93
O=C1CCCC2=C1C(c1cccs1)Nc1ccc(C(=O)c3ccccc3)cc1N2 (stereo unspecified),0
COc1cccc(N(CC(=O)Nc2cc(C)cc(C)c2)S(=O)(=O)c2ccccc2)c1,0
c1ccc(CCCN2CCN(Cc3ccncc3)CC2)cc1,0
C/C(=C\c1ccc(I)cc1)C(=O)c1c(C)cc(C)[nH]c1=O,0
O=C(Nc1cccc(NC(=O)c2cccc3ccccc23)c1)c1ccc(Cl)cc1Cl,0
O=C(c1ccc(F)cc1)N1CCN(Cc2ccc(Cl)cc2)CC1,0
CCN1C(=O)c2cccc3c(NC(=O)c4ccc(C(=O)c5ccccc5)cc4)ccc1c23,0
O=C1CC(c2ccccc2)CC2=C1C(c1ccco1)Nc1ccccc1N2 (stereo unspecified),0
COc1ccc(C2CC(=O)C3=C(C2)Nc2ccccc2NC3c2cccnc2)cc1OC (stereo unspecified),0
COc1ccc(OC)c(CN2CCN(C(=O)c3ccc(-c4ccccc4)cc3)CC2)c1,104
COc1cccc(CN2CCN(C(=O)c3ccc(-c4ccccc4)cc3)CC2)c1OC,113
COc1cc(OC)c(OC)cc1CN1CCN(C(=O)c2ccc(-c3ccccc3)cc2)CC1,0
COc1ccccc1/C=C1\C(=O)NC(=S)N(c2ccc(Br)cc2C)C1=O,0
O=C1CC(c2ccccc2)CC2=C1C(c1ccc(O)cc1)Nc1ccc(C(=O)c3ccccc3)cc1N2 (stereo unspecified),106
O=C(O)C1C2C=CC(O2)C1C(=O)N1CCN(C(c2ccccc2)c2ccccc2)CC1 (stereo unspecified),0
CCOc1ccccc1NC(=O)COc1ccc(-c2ccc(C)cc2)cc1,0
Cc1ccccc1N(CC(=O)NCc1ccccn1)S(C)(=O)=O,0
SMILES,ER stress surv
CCOc1ccc(N2C(=O)c3ccccc3NC2c2ccc(Br)cc2)cc1 (stereo unspecified),0
O=C(c1ccc([N+](=O)[O-])cc1)N1CCN(Cc2cccc3ccccc23)CC1,63
CCN1C(=O)c2cccc3c(NC(=O)c4ccc(S(=O)(=O)N5CCCCCC5)cc4)ccc1c23,96
O=C1CCCC2=C1C(c1ccc(F)cc1)Nc1ccc(C(=O)c3ccccc3)cc1N2 (stereo unspecified),0
COc1ccc(C(=O)N2CCN(Cc3cccc(C)c3)CC2)cc1,0
O=C(COc1ccc2ccccc2c1)Nc1cccc(NC(=O)c2ccc(Cl)cc2Cl)c1,50
CCC(=O)NC(c1ccc(N(C)C)cc1)c1ccc2cccnc2c1O (stereo unspecified),59
CCOC(=O)C1CCN(C(=O)/C=C/c2cccc([N+](=O)[O-])c2)CC1,0
O=C(c1ccc([N+](=O)[O-])cc1)N1CCN(Cc2cccc(Cl)c2)CC1,0
COc1ccc(N2C(=O)NC(=O)/C(=C/c3cc(Cl)cc(OC)c3O)C2=O)cc1,0
O=C(c1ccc([N+](=O)[O-])cc1)N1CCN(Cc2ccccn2)CC1,0
COc1cc(CN2CCN(C(=O)c3ccc(-c4ccccc4)cc3)CC2)cc(OC)c1OC,75
Cc1ccccc1C(=O)NNC(=O)c1ccco1,0
O=C(C1CC1c1ccccc1)N1CCN(C(c2ccccc2)c2ccccc2)CC1 (stereo unspecified),104
O=C(c1ccccc1)N1CCN(Cc2cccc(Oc3ccccc3)c2)CC1,59
O=C(COc1ccc2ccccc2c1)Nc1ccc(Cl)c(Cl)c1,0
O=C1CCCC2=C1C(c1ccc(O)cc1)Nc1ccc(C(=O)c3ccccc3)cc1N2 (stereo unspecified),0
O=C(Cc1ccccc1)Nc1ccc(OC(F)F)cc1,0
CCOc1ccc(Nc2nc(-c3ccccn3)cs2)cc1,0
COc1ccc(C(=O)N2CCN(Cc3cc(OC)c(OC)c(OC)c3)CC2)cc1OC,0
COc1ccc(C(=O)N2CCN(Cc3cccc(Cl)c3)CC2)cc1,0
COc1cccc(/C=N/N=C2/NC(=O)CS2)c1,0
CCc1ccc(NC(=O)c2ccc(C(C)C)cc2)cc1,0
O=C(ON1C(=O)CCC1=O)c1cccnc1,0
COc1ccc(OC)c(CN2CCN(C(=O)c3ccc(OC)c(OC)c3)CC2)c1,0
Cc1cc(Br)cc(C)c1NC(=O)c1cccnc1,0
